Most compounds without a hit are left out; they make up all but 8.1% or so of the library.
MCF10A rereplic = induces DNA re-replication in MCF 10a normal breast cells. MCF 10A DNA re-replication, Hoechst nuclear intensity, 48 h. Potency, µM (top dose mostly 46.1 µM), actives largely listed as activators. actives 2.9% (n = 350,000); note: nearly all actives have a fitted effect of over 50% in size
ELG1 repair inh = blocks ELG1-dependent DNA repair in HEK293T cells. HEK293T ELG1-luciferase reporter, luminescence, 16 h; DNA damage induced by 5-fluorouridine. Potency, µM (doses to about 46.1 µM), hits mostly inhibitors. actives 2.3% (n = 330,000). AID 504467; note: nearly all actives have a fitted effect of over 55% in size
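Reporter activity after DNA damage by 5-fluorouridine is monitored. Compound-treated cells incubate 16 hr at 37 °C, then ONE-Glo is added for 30 min before luminescence reading.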
SW480 rerep = inducers of DNA re-replication in SW480 colon cancer cells. SW480 DNA re-replication, Hoechst DNA content imaging, 48 h. Potency, µM (doses to about 46.1 µM), most hits filed as activators. actives 1.8% (n = 340,000). AID 624297; note: nearly all actives have a fitted effect of over 55% in size
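Quantitative HTS format with DMSO vehicle controls; 48 hr drug incubation at 37 C, then 40 min Hoechst staining and scanning imager measurement at 405 nm excitation.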
KB-3-1 cytotox = KB-3-1 parental cell cytotoxicity. Potency, µM (titrated, usually from 46.1 µM), actives largely listed as cytotoxic. KB-3-1 viability, CellTiter-Glo ATP luminescence, 72 h. actives 1.4% (n = 400,000); note: nearly all actives have a fitted effect of over 60% in size
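Cytotoxicity measured as CellTiter-Glo luminescence after 72 h at 37 C. Compound titrations were pinned onto drug-naive KB-3-1 parental adenocarcinoma cells grown in DMEM with 10% FBS, and normalized data fitted to concentration-response curves.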
KB-V1 cytotox = KB-V1 MDR subline cytotoxicity; KB-V1 MDR cells viability, CellTiter-Glo, 72 h; Potency, µM (highest dose often 46.1 µM), actives largely listed as cytotoxic; actives 3.4% (n = 400,000); AID 1347076; note: nearly all actives have a fitted effect of over 60% in size
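Cytotoxicity toward P-gp-expressing KB-V1 cells was determined as loss of CellTiter-Glo luminescence after 72 h at 37 degrees C. Compounds were tested in quantitative HTS format across a concentration range, with curves fitted to normalized data.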
A number is an active result; 0 = inactive; ? = inconclusive; - = not tested or not shown. Calls come from the whole dose curve; as a rule, active = well fitted curve in the direction sought with a large enough effect; inconclusive = small, poorly fitted or top-dose-only effect, or another doubt; inactive = no such curve, though single readings can be large; an effect the other way counts as inactive or inconclusive.

SMILES	MCF10A rereplic	ELG1 repair inh	SW480 rerep	KB-3-1 cytotox	KB-V1 cytotox
CC1CCCN(c2nc(NCc3ccco3)nc(N)c2[N+](=O)[O-])C1 (configuration not stated)	0	0	-	0	15µM
O=c1[nH]c2cc3c(cc2cc1CN(Cc1ccco1)C(=S)NCC1CCCO1)OCCO3 (configuration not stated)	?	0	0	?	?
Cc1c(C(O)CN2CCN(Cc3ccc4c(c3)OCO4)CC2)c2ccccc2n1C (configuration not stated)	0	?	?	0	0
Cc1cccc(NC2=NC3(CCCCC3)N=C(N)N2)c1C	0	0	0	0	0
Cn1c(SCc2ccc(F)cc2)nc2ccc(C(=O)NCc3cccc(Cl)c3)cc21	-	-	-	0	0
N#CCC(=O)Nc1ccc(C(=O)NNC(=S)NC2CCCCC2)cc1	0	0	0	0	0
CCOC(=O)c1nc(Nc2ccc(Nc3ccccc3)cc2)c2ccccc2n1	?	7.3µM	0	?	?
C=CCSc1cc(C)nc2c(-c3ccccc3)cnn12	0	?	?	?	8.2µM
O=C(NCc1ccccn1)c1ccc(Cn2cc(C(F)(F)F)ccc2=O)cc1	0	0	0	0	0
CCN(CC(=O)Nc1ccc(OC)cc1)C(=O)c1ccc2[nH]c3c(c2c1)CC(C)CC3 (configuration not stated)	0	?	0	?	?
CCOc1ccc(NC(=O)COc2ccc(S(=O)(=O)NC3CCCCC3)cc2)cc1	-	-	-	0	?
CSCC[C@H](NC(=O)C1CCN(S(=O)(=O)c2ccc(C)cc2C)CC1)c1nc2ccccc2[nH]1	0	?	0	0	23µM
CCn1c(=O)cc(OCC(=O)Nc2cc(OC)c(OC)c(OC)c2)c2ccccc21	-	-	-	0	0
Cc1ccc2c(c1)C(=O)N1[C@H]3c4cc(C)ccc4OC[C@@H]3[C@H](c3ccccc3)[C@]1(C)C(=O)N2	5.8µM	0	?	?	?
Cn1c(=O)n(CCc2ccccc2)c(=O)c2c1nc1n2CCCN1Cc1ccccc1	?	?	0	0	21µM
COc1ccc(C2c3ccc4ccccc4c3Oc3ncn(CCN4CCOCC4)c(=N)c32)cc1 (configuration not stated)	0	0	23µM	?	?
Cc1ccc(-c2csc(-c3nc(-c4ccc(Br)s4)cs3)n2)cc1	-	-	-	0	0
CN(C)c1ccc(N=Cc2ccnc3ccccc23)cc1	-	-	-	0	0
c1cncc(CNc2ncnc3sccc23)c1	0	21µM	0	0	0
O=C(c1ccccc1)N1CCN(CC(O)COCC2CC=CCC2)CC1 (configuration not stated)	0	0	0	0	9.2µM
Cc1ccc(-c2cc(-c3ccco3)c3c(N)c(C(=O)NN)oc3n2)cc1	7.3µM	13µM	21µM	?	0
CC(=O)Nc1ccc(-c2ccnc3c2CC(C)(C(=O)NCc2ccco2)O3)cc1 (configuration not stated)	-	-	-	10.3µM	0
CCOc1ccc(C(=O)NCc2ccc3c(c2)CCN3C(=O)c2ccc(Cl)cc2)cc1	-	-	-	0	0
CCOC(=O)c1[nH]c2ccccc2c1NC(=O)c1ccc(Br)o1	0	23.1µM	0	0	?
COC(=O)CSCc1nc(-c2ccc(C(=O)OC)cc2)oc1C	-	-	-	0	0
SMILES	MCF10A rereplic	ELG1 repair inh	SW480 rerep	KB-3-1 cytotox	KB-V1 cytotox
Nc1cccc2c1C(=O)N(C(=O)/C=C/c1cccc(F)c1)C2=O	?	0	18µM	?	?
CCc1ccccc1NC(=O)CCc1c(C)nn(-c2ccc(N3CCOCC3)nn2)c1C	0	0	0	0	?
Cc1cc(C)n(-c2nc3ccccc3nc2N2CCN(C(=O)c3ccc(Cl)cc3)CC2)n1	1.8µM	0	21µM	0	0
Cc1c(Cl)c([N+](=O)[O-])nn1CCCC(=O)Nc1ccc(Cl)cc1Cl	0	0	0	0	?
CCCCC(CC)Cn1c(N)c(C#N)c2nc3ccccc3nc21 (configuration not stated)	0	0	9.2µM	0	0
c1ccc(-n2nnnc2Sc2ncnc3sc4c(c23)CCCC4)cc1	20.6µM	?	?	0	0
COc1ccc(N2CCN(C(=O)COc3ccc(S(=O)(=O)N4CCOCC4)cc3C)CC2)cc1	0	0	0	0	?
CC(=O)N1CCN(c2ccc(NCc3ccc(-c4cccc(Cl)c4)o3)cc2)CC1	21µM	0	?	0	0

Source: PubChem (National Center for Advancing Translational Sciences (NCATS))
